{"source": "the supplement of paper PMC7057948", "about": "“A genome-wide approach for identification and characterisation of metabolite-inducible systems” (Nature Communications, 2020);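 further: RFP excited at 585 nm with emission read at 620 nm, culture medium blanks subtracted from fluorescence and absorbance prior to normalisation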"}
{"system": "HpdA/P_H16_RS24175 L-tyrosine biosensor (pEH158)", "assay": "relative induction of RFP reporter vs primary effector (background-corrected); higher = stronger activation of the biosensor", "conditions": "inducer concentration 5 mM; 6 h; Cupriavidus necator H16; minimal medium + 0.4% gluconate", "description": "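C. necator H16 strains, each carrying one of 21 transcription factor/inducible promoter–mRFP biosensor plasmids, were grown in minimal medium in 96-well plates (robotic platform). Each was exposed to 46 structurally or metabolically related compounds at 5 mM at 30 °C. OD-normalised RFP fluorescence was read 6 h later and expressed as relative induction (%) = 100 × (FL compound − FL uninduced)/(FL primary inducer − FL uninduced); mean of n=4.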", "units": {"relative induction of RFP reporter": "%"}}
{"smiles": "C[C@H](O)C(=O)O", "note": "[L-lactate]", "relative induction of RFP reporter": -0.188}
{"smiles": "N[C@@H](Cc1c[nH]c2ccccc12)C(=O)O", "note": "[L-tryptophan]", "relative induction of RFP reporter": 0.00902}
{"smiles": "O=C(O)/C=C/C(=O)O", "note": "[fumarate]", "relative induction of RFP reporter": -0.0945}
{"smiles": "Cn1cnc2c1c(=O)[nH]c(=O)n2C", "note": "[theobromine]", "relative induction of RFP reporter": 0.0337}
{"smiles": "O=S(=O)(O)CCO", "note": "[isethionate]", "relative induction of RFP reporter": -0.112}
{"smiles": "O=C(O)c1cc(=O)c2ccccc2[nH]1", "note": "[kynurenate]", "relative induction of RFP reporter": -0.151}
{"smiles": "O=C(O)c1cccnc1", "note": "[nicotinate]", "relative induction of RFP reporter": -0.141}
{"smiles": "O=C(O)C(O)c1ccccc1", "note": "(stereo not given) [mandelic acid]", "relative induction of RFP reporter": 0.0552}
{"smiles": "NCC(N)C(=O)O", "note": "(stereo not given) [2,3-diaminopropanoate]", "relative induction of RFP reporter": 0.123}
{"smiles": "O=c1[nH]cnc2nc[nH]c12", "note": "[hypoxanthine]", "relative induction of RFP reporter": -0.0963}
{"smiles": "NCCc1ccc(O)c(O)c1", "note": "[dopamine]", "relative induction of RFP reporter": -0.023}
{"smiles": "O=C(O)/C=C\\C=C/C(=O)O", "note": "[cis,cis-muconate]", "relative induction of RFP reporter": 0.00769}
{"smiles": "O=C(O)C1=CCCCC1", "note": "[cyclohexene-1-carboxylate]", "relative induction of RFP reporter": 0.0248}
{"smiles": "NCCS(=O)(=O)O", "note": "[taurine]", "relative induction of RFP reporter": -0.19}
{"smiles": "C[C@@H](O)C(=O)O", "note": "[D-lactate]", "relative induction of RFP reporter": -0.202}
{"smiles": "O=C(O)CC(CC(=O)O)C(=O)O", "note": "[tricarballylate]", "relative induction of RFP reporter": -0.173}
{"smiles": "O=C(O)[C@@H](O)[C@@H](O)[C@H](O)[C@@H](O)C(=O)O", "note": "[glucarate]", "relative induction of RFP reporter": -0.0077}
{"smiles": "C[C@H](N)C(=O)O", "note": "[L-alanine]", "relative induction of RFP reporter": -0.194}
{"smiles": "NC(=O)CC[C@H](N)C(=O)O", "note": "[L-glutamine]", "relative induction of RFP reporter": -0.216}
{"smiles": "CCC(=O)O", "note": "[propanoate]", "relative induction of RFP reporter": -0.0944}
{"smiles": "CCCC(=O)O", "note": "[butyric acid]", "relative induction of RFP reporter": -0.166}
{"smiles": "Oc1ccccc1", "note": "[phenol]", "relative induction of RFP reporter": -0.0814}
{"smiles": "O=C(O)CC(=O)C(=O)O", "note": "[oxaloacetate]", "relative induction of RFP reporter": -0.115}
{"smiles": "O=C(O)C1CCCC1", "note": "[cyclopentane-1-carboxylate]", "relative induction of RFP reporter": 0.108}
{"smiles": "Cn1c(=O)c2c(ncn2C)n(C)c1=O", "note": "[caffeine]", "relative induction of RFP reporter": 0.103}
{"smiles": "O=C(O)CCC(=O)O", "note": "[succinate]", "relative induction of RFP reporter": -0.126}
{"smiles": "O=C(O)c1c(O)cccc1O", "note": "[2,6-dihydroxybenzoate]", "relative induction of RFP reporter": 0.0687}
{"smiles": "O=C(O)C[C@H](O)C(=O)O", "note": "[L-malate]", "relative induction of RFP reporter": -0.0258}
{"smiles": "NC(C(=O)O)c1ccccc1", "note": "(racemic) [D,L-2-phenylglycine]", "relative induction of RFP reporter": 0.0147}
{"smiles": "O=C(O)C(O)C(=O)O", "note": "[tartronic acid]", "relative induction of RFP reporter": -0.0907}
{"smiles": "Oc1cccc(O)c1", "note": "[resorcinol]", "relative induction of RFP reporter": -0.0108}
{"smiles": "O=C(O)c1ccc(O)cc1", "note": "[4-hydroxybenzoate]", "relative induction of RFP reporter": -0.0931}
{"smiles": "O=C(O)CNC(=O)c1ccccc1", "note": "[N-benzoylglycine]", "relative induction of RFP reporter": -0.186}
{"smiles": "O=c1cc[nH]c(=O)[nH]1", "note": "[uracil]", "relative induction of RFP reporter": -0.0253}
{"smiles": "OC[C@@H](O)[C@@H](O)[C@H](O)[C@H](O)CO", "note": "[D-mannitol]", "relative induction of RFP reporter": -0.117}
{"smiles": "NCC(=O)O", "note": "[glycine]", "relative induction of RFP reporter": -0.0404}
{"smiles": "CC(N)CC(=O)O", "note": "(stereo not given) [3-aminobutanoate]", "relative induction of RFP reporter": -0.135}
{"smiles": "Oc1ccccc1O", "note": "[catechol]", "relative induction of RFP reporter": 0.0942}
{"smiles": "Oc1ccc(O)cc1", "note": "[hydroquinone]", "relative induction of RFP reporter": 0.0801}
{"smiles": "NCC(O)C(=O)O", "note": "(stereo not given) [3-amino-2-hydroxypropanoate]", "relative induction of RFP reporter": -0.0973}
